This is an account of results in PubChem BioAssay AID588342 (National Center for Advancing Translational Sciences (NCATS), 2011).

Screen size: about 360,000 compounds; about 25,000 (6.9%) were called active. About 9% were inconclusive and are not listed. The entries come from a sample that favours actives as a whole. A call without a number means that no potency is given here. A number with no mark means an inactive call. Calls come from the whole dose curve; as a rule, active = well fitted inhibition curve with a large enough effect; inconclusive = small, poorly fitted or top-dose-only effect; inactive = flat fitted curve, though single readings scatter.
Potency is the fitted concentration of half-maximal effect.

Chain of Luciferin 4-monooxygenase (Photinus pyralis) (P08659 whole entry, looked up): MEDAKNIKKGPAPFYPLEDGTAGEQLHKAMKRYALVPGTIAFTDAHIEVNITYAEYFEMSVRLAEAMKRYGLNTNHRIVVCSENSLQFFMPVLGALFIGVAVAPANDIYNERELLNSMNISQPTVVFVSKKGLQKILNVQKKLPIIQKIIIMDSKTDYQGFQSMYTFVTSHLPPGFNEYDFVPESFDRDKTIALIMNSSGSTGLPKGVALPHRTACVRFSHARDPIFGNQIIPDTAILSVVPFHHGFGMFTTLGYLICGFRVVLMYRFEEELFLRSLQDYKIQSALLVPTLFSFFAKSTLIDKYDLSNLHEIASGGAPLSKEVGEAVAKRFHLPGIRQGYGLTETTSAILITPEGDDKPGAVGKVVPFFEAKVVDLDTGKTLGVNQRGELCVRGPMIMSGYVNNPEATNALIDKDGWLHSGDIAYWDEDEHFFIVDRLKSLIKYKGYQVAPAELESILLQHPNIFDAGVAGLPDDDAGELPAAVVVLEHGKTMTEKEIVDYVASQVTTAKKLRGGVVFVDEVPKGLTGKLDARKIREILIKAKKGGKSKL

This experiment addresses Luciferin 4-monooxygenase (Photinus pyralis) (UniProt P08659). Briefly: qHTS profiling assay for firefly luciferase inhibitor/activator using purifed enzyme and Km concentrations of substrates (counterscreen for miR-21 project). Note: nearly all actives have a fitted effect of over 55% in size. Conditions: purified FLuc, luminescence inhibition; series mostly up to 57.5 µM. The method, boiled down:
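Purified P. pyralis luciferase, 10 nM final, with Km-level 10 uM D-luciferin and 10 uM ATP in 50 mM Tris acetate pH 7.5, 10 mM Mg acetate, 0.01% Tween-20, 0.05% BSA; 6-point qHTS titration about 60 µM downward; luminescence read.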
Background: Quantitative high-throughput screening tests each substance at several concentrations.
On to `CCCSc1nsc(N)n1`, for which the Potency entry is “inactive”.
For the compound `CCCc1nc2ccccc2c(C(=O)OCC(=O)c2ccc3c(c2)NC(=O)CO3)c1CC`, the Potency entry was “inactive”.
Same read-out and setting: the entry for `COc1ccccc1N1CCN(S(=O)(=O)CCNC(=O)COc2ccc(F)cc2)CC1` is “inactive”; for `Cc1c(Br)c([N+](=O)[O-])nn1CC(=O)N1CCN(Cc2ccccc2)CC1` it is 13.5 µM (active).
The same measure, in the same setting: the entry for `COc1ccc(-c2cc(-c3ccccc3)nc3c2COc2ccc(Cl)cc2-3)cc1` is “inactive”; for `Cc1cc2oc(C(=O)N(Cc3ccc(Cl)cc3)Cc3ccco3)c(C)c2cc1Cl` it is “inactive”.
The same measure, in the same setting: under `COc1ccc(/C=N/Nc2nc3ccccc3c(=O)[nH]2)cc1` stands 6.01 µM (active); under `Cc1cc(-n2nc(C)cc2C)n2nc(C)c(-c3ccccc3)c2n1`, “inactive”; under `COC(=O)c1scc(S(=O)(=O)C(C)(C)C)c1-n1cccc1`, “inactive”.
Consider `CCOC(=O)c1ccc(NC(=O)CCS(=O)(=O)c2ccc3c(c2)oc(=O)n3C)cc1`, for which the Potency entry is “inactive”.
Same read-out and setting: the entry for `COc1ccc2cc(-c3nc(Cl)c4c5c(sc4n3)CC(C)CC5)c(=O)oc2c1` (stereo not drawn) is “inactive”; for `C=CC(=O)OCCOCCOCCOCCOC(=O)C=C` it is “inactive”; for `COc1ccc(/C(N)=N/OC(=O)Cc2ccccc2)cc1` it is 19 µM (active).
Still for that read-out and setting: the entry for `O=C(Cc1c(F)cccc1Cl)N1CCN(C(=O)c2ccco2)CC1` is “inactive”; for `Cc1ccccc1CCNC(=O)C1CCN(c2nc3ccccc3nc2C(F)(F)F)CC1` it is “inactive”.
Still for that read-out and setting: the entry for `COc1ccc(S(=O)(=O)c2cn(C)c3cc(N4CCCCC4)c(F)cc3c2=O)cc1` is “inactive”; for `O=C(/C=C/c1ccccc1Cl)Nc1ccc(S(=O)(=O)Nc2ncccn2)cc1` it is 13.5 µM (active).
Consider `Cc1cc(NC(=O)COc2ccc(Cl)cc2Cl)n(CCC#N)n1`, for which the Potency is 19 µM (active).
Take `COc1ccc([N+](=O)[O-])cc1NC(=O)c1ccc(N(Cc2ccccc2C)S(C)(=O)=O)cc1`: the Potency result is “inactive”.
Still for that read-out and setting: the entry for `O=C(CSc1ccc(-c2ccco2)nn1)NCc1ccc2c(c1)OCO2` is “inactive”; for `COC1=C(N2CCOCC2)C(=O)c2ccccc2C1=O` it is “inactive”.
Still for that read-out and setting: the figure for `COC(=O)c1sc(NC(=O)c2csc3c2CCCC3)nc1C` is 2.39 µM (active).
Regarding `O=c1n(Cc2cccc(C(F)(F)F)c2)c2ccccc2c2nc(-c3ccccc3)nn12`, the Potency result is “inactive”.
On to `Cn1nc(-c2ccccc2)c2cc([N+](=O)[O-])ccc21`, for which the Potency entry is “inactive”.
For `Cc1cccc(C(=O)c2cccc(C)c2)c1`, the Potency entry is “inactive”.
With `COc1ccc(-n2c(=O)c3sc4ccccc4c3n(CC(=O)Nc3cccc(C)c3)c2=O)cc1`, the Potency entry is “inactive”.
On the same count and under the same terms, under `CCc1nnc(NC(=O)c2cc(S(=O)(=O)N3CCCCC3)ccc2C)s1` stands “inactive”; under `N#C/C(=C(/O)COC(=O)COc1ccc(Cl)cc1)c1nc2ccccc2[nH]1`, “inactive”; under `COc1ccccc1N1CC(C(=O)NCCN2C(=O)S/C(=C\c3cccnc3)C2=O)CC1=O` (stereo not drawn), “inactive”.
Same read-out and setting: under `COc1ccc(-n2c(C)cc(C(=O)COC(=O)c3cc(OC)c(OC)cc3NC(=O)c3cccs3)c2C)cc1` stands “inactive”; under `Cc1ccc(C)c(Oc2c(C(F)(F)F)oc3c(CN4CCN(C)CC4)c(O)ccc3c2=O)c1`, “inactive”; under `O=C(/C=C/c1ccccc1)c1ccoc1`, 15.1 µM (active).
With `CCc1ccc2ncc3c(-c4ccc(C)cc4)nn(CC(=O)NCc4ccccc4)c3c2c1`, the Potency entry is “inactive”.
`CN(CC(=O)NCCc1ccc(F)cc1)CC(=O)Nc1ccc(F)c(F)c1F`: the Potency result was “inactive”.
Still for that read-out and setting: the entry for `COc1ccccc1OCC(=O)OCn1c(SC)nnc(C)c1=O` is “inactive”; for `Cc1ccc(S(=O)(=O)NCc2nc3nc(C)cc(C)n3n2)cc1` it is “inactive”; for `N=c1oc2ccccc2cc1C(=O)N/N=C/c1ccccc1` it is 1.35 µM (active).
Still for that read-out and setting: the entry for `CC(=O)N/C(=C/c1ccc(Cl)cc1)C(=O)NCCc1c[nH]c2ccccc12` is “inactive”.
Still for that read-out and setting: the entry for `CCC(=O)Nc1cccc(C2=NOC3(C2)C[C@@H](C(N)=O)N(C(=O)c2cc([N+](=O)[O-])cc([N+](=O)[O-])c2C)C3)c1` (stereo partly drawn) is “inactive”.
As to `O=C(NCC(O)c1ccc([N+](=O)[O-])cc1)C1CCCCC1` (stereo not drawn), the Potency entry was “inactive”.
Same read-out and setting: under `CCn1c(SCC(=O)N/N=C/C=C/c2ccccc2[N+](=O)[O-])nnc1-c1ccccc1` stands “inactive”.
Same read-out and setting: under `CCc1ccc(-n2nnc(-c3nc(-c4ccccc4)no3)c2C)cc1` stands 2.13 µM (active); under `COc1ccc(OC)c(/C(C)=N\NC(=O)c2cc3cc(Cl)ccc3n2C)c1`, “inactive”; under `O=C(CNC(=O)c1ccccc1Br)NNC(=O)c1cccs1`, “inactive”.
Same read-out and setting: the entry for `COc1ccc(CNc2nc(-c3ccc(Cl)cc3)nn2C(=O)c2ccccc2)cc1` is “inactive”; for `CSc1ncccc1C(=O)Nc1nc2ccc(F)cc2s1` it is 19 µM (active); for `COC(=O)CC1=NN(c2nc(C)cc(C)n2)C(=O)C1` it is “inactive”.
`CCCOc1ccc(NC(=O)C2CCCNC2=O)cc1` (stereo not drawn): the activity change, negative = inhibition was 3.63% [at 2.3 µM].
Regarding `O=C(CC(=O)N/N=C\c1ccc(F)cc1)NCCc1ccccc1`, the Potency result was “inactive”.
Still for that read-out and setting: under `CC(C)=C1SC(N2CCN(c3ccc(C)c(Cl)c3)CC2)=NC1=O` stands “inactive”.
As to `CCOc1ccc(C(=O)Nc2ccc3nc4c(c(Nc5ccccc5OC)c3c2)CCCC4)cc1`, the Potency entry is “inactive”.
The same measure, in the same setting: the entry for `CCOC(=O)c1oc2ccc(S(=O)(=O)n3nc(-c4ccccc4OC)cc3N)cc2c1C` is “inactive”; for `CC(C)(C)c1ccc(OC2=CS(=O)(=O)c3ccccc32)cc1` it is 15.1 µM (active); for `O=C(COC(=O)CCCN1C(=O)c2cccc3cccc(c23)C1=O)NC1CCS(=O)(=O)C1` (stereo not drawn) it is “inactive”.
On the same count and under the same terms, under `COC(=O)c1ccc(C2C3=C(Nc4nnnn42)c2ccccc2OC3)cc1` (stereo not drawn) stands 6.01 µM (active); under `CCc1nnc(SCc2c(F)cccc2Cl)c2cc3sccc3n12`, “inactive”.
The same measure, in the same setting: under `Cc1ccccc1-n1c(C)cc(/C=C2\NC(=O)NC2=O)c1C` stands 1.9 µM (active); under `COC(=O)CSc1nnc(NC(=O)CCc2ccccc2)s1`, “inactive”; under `CN(CCOc1ccccc1)C(=O)c1cc(COc2c(F)cccc2F)on1`, “inactive”.
As for `CN(C)c1ccc(C(CNS(=O)(=O)c2cc(F)ccc2F)N2CCOCC2)cc1` (stereo not drawn), the Potency entry is “inactive”.
On the same count and under the same terms, under `CCCCC12CN3CC(C)(CN(C1)C3c1ccc(O)c(OC)c1)C2=O` (stereo not drawn) stands “inactive”; under `CCOC(OCC)c1ccc(/C=C\c2nccc(N)n2)cc1`, 8.49 µM (active).
On the same count and under the same terms, the entry for `COc1ccc(CCC(C)N2CCc3ccccc3C2)cc1` (stereo not drawn) is “inactive”.
